High-throughput results: PubChem BioAssay, Broad Institute
The list is not random: actives were taken first. Their share in the collection is about 8.1%.
Shh pathway inh: Hedgehog pathway signaling inhibitors, primary screen, luminescence, Shh-LIGHT2 cells, Gli-luciferase | 22,000 compounds, 2.1% hits | Shh-LIGHT2 Gli-luciferase reporter, 30 h | inhibition, % (test concentration not listed) | AID 2313, 2010;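 active means mean inhibition across valid replicates above about 65%, limit read from the data; inconclusive means mean under the limit, yet half or more replicates past it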;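 further: pathway switched on by Shh-conditioned medium diluted 1 in 25 in low serum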
NOMO-1 viab: NOMO-1 AML cell viability reduction, primary screen, STK33 inhibitor project, CellTiter-Glo luminescence. NOMO-1 AML viability, 72 h. inhibition, % (no concentration beside the values). 37,000 compounds, 7.5% hits. AID 2330, 2010; in the data active means inhibition above about 80%; inconclusive means no clear call, values can overlap the other calls
MITF inhib: inhibitors of MITF, primary screen, MITF inhibitor project, cell-based, luminescence. 37,000 compounds, 0.28% hits. TRPM1 promoter luciferase, 24 h. AID 2240, 2010. inhibition, % (test concentration not listed); in the data active means inhibition above about 85%; inconclusive means no clear call, values can overlap the other calls; inactive means below about 68%;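 further: human melanocyte line stably carrying TRPM1 promoter luciferase reporter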
PD-1 reverse act: activators reversing PD-1 mediated T-cell inhibition, primary screen, luminescence, primary human CD4 T cells, PD-L1 beads; 29,000 tested, under 10 active; activation, % (test concentration not listed); AID 2316, 2010; CellTiter-Glo 96 h; call rule not given here;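 further: 0% = median vehicle wells and 100% = positive control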
The depositor's hits bear a star; ? = inconclusive; . = not tested or not shown.

SMILES | Shh pathway inh | NOMO-1 viab | MITF inhib | PD-1 reverse act
COC[C@H]1OC(=O)c2coc3c2[C@@]1(C)C1=C(C3=O)C2CCC(=O)[C@@]2(C)C[C@H]1OC(C)=O (some centres undefined) | ? | ? | 17.8 | -14.4
Nc1ccc(CCN2CCN(c3cccc(C(F)(F)F)c3)CC2)cc1 | 42.4 | 47.5 | 7.2 | .
CNC(=O)CSP(=S)(OC)OC | -27.5 | 1.2 | -17.2 | .
CC(C)(C)c1cc(C=C(C#N)C#N)cc(C(C)(C)C)c1O | 104.3* | 97.4* | 87.8* | -34.3
CC(C)c1cc2c(cc1O)[C@@]1(C)CCCC(C)(C)[C@@H]1CC2O (some centres undefined) | -35.6 | 94.4* | 37.7 | -1.3
CCOP(=S)(OCC)Oc1nc(Cl)c(Cl)cc1Cl | -5.8 | -9.3 | 12.7 | .
O=c1cccc2n1C[C@H]1CNCC2C1 | -36.1 | 6.0 | 7.1 | .
CC12C/C(=C\c3ccccc3)C(=O)C[C@@H]1CCC1C2CCC2(C)C1CC[C@]2(C)O (some centres undefined) | 7.0 | 2.5 | 7.1 | -0.8
CC(C)C12CN3CCN(CC(C3)/C1=N/N)C2 | -23.9 | -9.8 | -10.2 | 7.3
C=C1C(=O)O[C@@H]2[C@H]3C(=C)[C@@H](O)C[C@H]3C(=C)C[C@@H](O)[C@@H]12 | -10.2 | 113.2* | -2.8 | -4.7
CC(C)OC(=O)Nc1cccc(Cl)c1 | -28.1 | -1.4 | -48.9 | .
O=C(Cn1cc(C(=O)c2ccccc2)c2ccccc21)Nc1ccc(Br)cc1 | . | 61.6 | 52.3 | -2.1
CC1(C)CCC[C@]2(C)c3cc(O)c(O)cc3C(=O)CC12 (some centres undefined) | 2.0 | . | . | .
CC(=O)O[C@H]1C[C@H](O[C@H]2[C@@H](O)C[C@H](O[C@H]3[C@@H](O)C[C@H](O[C@H]4CC[C@@]5(C)C(CCC6C5C[C@@H](O)[C@]5(C)[C@@H](C7=CC(=O)OC7)CC[C@]65O)C4)O[C@@H]3C)O[C@@H]2C)O[C@H](C)[C@H]1O[C@@H]1O[C@H](CO)[C@@H](O)[C@H](O)[C@H]1O (some centres undefined) | -12.5 | 107.0* | 29.2 | .
O=c1c2ccccc2nc(CSc2ccccn2)n1-c1ccccc1Cl | . | 5.6 | -4.2 | 2.3
N#CC(C#N)=Cc1ccc(O)c(O)c1 | ? | 36.0 | 1.3 | -1.5
COc1ccc(C[C@H]2NC[C@H](O)[C@H]2OC(C)=O)cc1 | 106.5* | 120.0* | 104.1* | .
CO[C@@H]1[C@H](O)[C@@H](O[C@@H]2C[C@H]3CC[C@@H]4C(CC[C@]5(C)[C@@H](C6=CC(=O)OC6)CC[C@]45O)[C@@]3(C)[C@H](O)C2)O[C@H](C)[C@@H]1O[C@@H]1O[C@H](CO)[C@@H](O)[C@H](O)[C@H]1O (some centres undefined) | -11.4 | 119.9* | 29.9 | -16.4
C[C@@H]1O[C@@H](O[C@H]2[C@H](O)[C@@H](O)[C@H](O[C@@H]3C=C4CC[C@@H]5C(CC[C@]6(C)[C@@H](c7ccc(=O)oc7)CC[C@]56O)[C@@]4(C)CC3)O[C@@H]2CO)[C@H](O)[C@H](O)[C@H]1O (some centres undefined) | -7.4 | 123.5* | 51.5 | -34.3
COc1cc(C)c(Oc2cc(C)cc(O)c2)c(O)c1 | -7.3 | -3.5 | 9.2 | 1.7
CN1CCN(CC(=O)Nc2ccc([N+](=O)[O-])cc2C(=O)c2ccccc2)CC1 | . | 22.7 | -19.8 | .
O=C(Nc1ccc2c(C(F)(F)F)cc(=O)oc2c1)c1cc(Cl)cc(Cl)c1 | -22.8 | 121.7* | 7.7 | 0.6
C=CCC1(C(C)CCC)C(=O)NC(=S)NC1=O (centres undefined) | -10.8 | 18.5 | 4.2 | .
CC1=CC(=O)c2c(O)cccc2C1=O | 97.4* | 105.4* | 97.3* | .
CO[C@H]1[C@H](O)[C@H](O[C@H]2CC[C@]3(C)C4CC[C@]5(C)[C@H](C6=CC(=O)OC6)CC[C@]5(O)C4CC[C@@H]3C2)O[C@@H](C)[C@@H]1O[C@@H]1O[C@H](CO[C@@H]2O[C@H](CO)[C@@H](O)[C@H](O)[C@H]2O)[C@@H](O)[C@H](O)[C@H]1O (some centres undefined) | -4.6 | 119.4* | 30.5 | -11.8
CNC(=O)O/N=C/C(C)(C)SC | -47.8 | 0.0 | 3.1 | .
CCC(C)C1NC(=O)C2CCCN2C(=O)C(CC(C)C)OC(=O)CCNC(=O)C(C)N(C)C(=O)C(C(C)C)N(C)C1=O (centres undefined) | 58.5 | 106.0* | -46.7 | 0.1
Nc1ncnc2nc(SCc3nc4ccc(I)cc4c(=O)n3-c3ccccc3)[nH]c12 | . | 2.9 | 1.4 | 0.2
